Screens as filed in PubChem BioAssay.
Most compounds without a hit are left out; they make up all but 1.6% or so of the library.
KCNQ2 inh: inhibitors of rat KCNQ2 potassium channel; CHO-K1 KCNQ2, FluxOR thallium flux, 20 min; active compounds read low; 310,000 tested, 1.1% active; B-score at 10 µM; O88943;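 active = fluorescence ratio B-score at most minus 3 library SDs, with starting brightness B-score within 2 library SDs, cut at about -5.5 in these data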
Target sequence (O88943 whole entry, looked up): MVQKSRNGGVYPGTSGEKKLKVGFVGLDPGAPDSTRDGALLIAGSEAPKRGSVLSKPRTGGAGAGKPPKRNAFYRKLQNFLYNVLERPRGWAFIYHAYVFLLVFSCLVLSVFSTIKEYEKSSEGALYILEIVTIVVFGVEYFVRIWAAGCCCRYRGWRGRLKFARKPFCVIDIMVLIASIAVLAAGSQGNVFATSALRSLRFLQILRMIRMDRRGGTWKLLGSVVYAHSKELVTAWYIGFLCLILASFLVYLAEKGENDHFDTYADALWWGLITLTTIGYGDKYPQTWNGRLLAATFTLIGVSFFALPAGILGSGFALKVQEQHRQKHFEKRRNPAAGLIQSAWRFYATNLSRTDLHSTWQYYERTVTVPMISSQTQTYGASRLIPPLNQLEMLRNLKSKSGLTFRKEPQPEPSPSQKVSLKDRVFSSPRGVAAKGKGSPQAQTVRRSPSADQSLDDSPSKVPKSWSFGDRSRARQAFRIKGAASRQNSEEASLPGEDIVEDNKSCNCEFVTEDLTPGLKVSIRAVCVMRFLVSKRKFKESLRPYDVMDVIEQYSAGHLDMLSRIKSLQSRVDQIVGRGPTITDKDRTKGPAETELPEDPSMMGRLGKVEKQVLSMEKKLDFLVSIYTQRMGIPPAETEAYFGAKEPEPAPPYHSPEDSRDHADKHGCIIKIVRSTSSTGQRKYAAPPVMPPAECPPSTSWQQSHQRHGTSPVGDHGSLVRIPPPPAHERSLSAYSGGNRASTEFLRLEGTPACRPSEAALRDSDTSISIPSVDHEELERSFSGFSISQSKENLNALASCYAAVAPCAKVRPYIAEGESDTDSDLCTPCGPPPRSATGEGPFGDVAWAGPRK
KCNQ2 enhance: potentiators of rat KCNQ2 potassium channel. CHO-K1 KCNQ2, FluxOR thallium flux fluorescence; active compounds read high. B-score at 10 µM. O88943. 310,000 tested, 0.54% active;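 active = fluorescence ratio B-score at least 3 SD of library B-scores, with initial fluorescence B-score within 3 of them, cut at about 5.3 in these data; same plate scores as AID 2156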;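 also: B-score of peak minus minimum over baseline fluorescence ratio after K+ and Tl+ stimulus; positive B-score means potentiation of KCNQ2 with more thallium influx and brighter signal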
Hits are given with their value; 0 = inactive; - = no result given.

SMILES | KCNQ2 inh | KCNQ2 enhance
Cc1ccc(N2C(=O)Nc3ccc(Br)cc3C2(O)C(=O)NCCN(C)C)cc1C (centres undefined) | 0 | -
CN(C)c1ccc(S(=O)(=O)N(C)C)cc1NC(=O)Cc1cccc2ccccc12 | -7.47 | 0
COc1ccc(Oc2ccc(C(F)(F)F)cc2NC(=O)c2ccc(F)cc2)cc1 | 0 | -
COc1ccc(S(=O)(=O)Nc2ccc(-n3cccc3)cc2)cc1 | 0 | -
O=C1NC(=O)/C(=C\c2ccc(OCc3cccc([N+](=O)[O-])c3)cc2)N1 | 0 | 0
O=C(Nc1ccncc1)c1cc2ccccc2cc1O | 0 | 0
O=C(CSc1nnc(-c2ccncc2)n1Cc1ccccc1)NC1CCCc2ccccc21 (centres undefined) | -5.75 | 0
CC(C)(C)C1CCc2sc(C(=O)NNC(=O)CCl)cc2C1 (centres undefined) | 0 | -
COc1ccc(C(=O)Nc2ccccc2C(N)=O)cc1 | 0 | 0
C=CCc1cccc(/C=N/NC(=O)c2ccccc2Br)c1O | 0 | 9.6
CSc1n[nH]c(-c2sccc2OCc2ccc(C)cc2)n1 | -6.1 | 0
COc1ccc(/C=N/NC(=O)c2cccnc2)cc1 | 0 | -
O=C(COn1nnc2ccc(Cl)cc21)Nc1ccc(F)cc1 | 0 | -
Oc1ccc(NCc2cccc(OCc3ccc(F)cc3)c2)cc1 | -5.85 | 0
CCCc1ccc(OCc2ccc(C(=O)N3CCN(c4ccccn4)CC3)o2)c(OC)c1 | -5.9 | 0
COc1ccc(NC(=O)CN2C(=O)NC3(CCCC3)C2=O)c(OC)c1 | 0 | -
CSc1ccc(S(=O)(=O)Nc2ccc(S(=O)(=O)Nc3ccc(C)cc3)cc2)cc1 | 0 | -
COC(=O)C(C)Oc1ccc(-c2nccc(-c3ccccn3)n2)cc1 (centres undefined) | 0 | 0
COC(=O)c1ccc(COc2ccccc2OC)o1 | 0 | 0
CCOc1ccccc1C(=O)N(Cc1sccc1C)C1CCS(=O)(=O)C1 (centres undefined) | 0 | 0
CC(=O)C(C(C)=O)c1c(Cl)c(O)c(O)c2c(C(=O)c3ccccc3)coc12 | -7.3 | 0
O=C(COc1cc(O)c2c(=O)cc(-c3ccccc3)oc2c1)c1ccccc1 | -5.9 | 0
O=C(Nc1ccc([N+](=O)[O-])cc1)c1cc(Cl)sc1Cl | 0 | 0
COc1ccc(C[C@H]2CN3C(=NC[C@@H]3Cc3ccc(O)cc3)N2CCNC(=O)c2ccc(C)c(Br)c2)cc1 | 0 | -
CN(C)S(=O)(=O)c1cccc(NC(=S)Nc2cc(Cl)cc(Cl)c2)c1 | 0 | 0
SMILES | KCNQ2 inh | KCNQ2 enhance
CC(=O)N1c2ccc(S(=O)(=O)N3CCC(C(=O)Nc4ncccc4C)CC3)cc2CC1C (centres undefined) | 0 | 0
Cc1cc(C)c(S(=O)(=O)N2CCOC2CNC(=O)C(=O)NCCCN2CCOCC2)c(C)c1 (centres undefined) | 0 | -
Cc1ccc(OCC(=O)NC2CCCc3ccccc32)c(C)c1 (centres undefined) | 0 | -
CC(C(=O)NCc1cccnc1)c1ccc([N+](=O)[O-])cc1 (centres undefined) | 0 | -
COc1ccc(C(=O)Nc2ccccc2C(=O)N/N=C/c2cccc3ccccc23)cc1 | -5.8 | 0
COc1ccc(C)cc1Nc1n[n+](-c2ccccc2)c(-c2ccc(C(=O)O)cc2)s1 | 0 | 0
CC(C)(C#N)NC(=O)C1CCCN1S(=O)(=O)c1ccc2ccccc2c1 (centres undefined) | 0 | 0
CC1CCc2c(sc(NC(=O)c3ccco3)c2C(=O)O)C1 (centres undefined) | 0 | 0
COc1c2ccoc2nc2c(OC)c(OCC(OC(C)=O)C(C)(C)O)ccc12 (centres undefined) | 0 | 0
CCN(c1ccccc1)S(=O)(=O)c1ccc(F)c(C(=O)O)c1 | 0 | 0
CNS(=O)(=O)c1cc(NC(C)=O)c(C)cc1C | 0 | 0
O=C(N/N=C/c1ccc(-c2ccc(Cl)c(C(=O)O)c2)o1)c1cc2c(ccc3ccccc32)o1 | 0 | 5.4
COc1ccc(C(=O)NNC2CC(=O)N(Cc3ccc(Cl)cc3)C2=O)cc1OC (centres undefined) | 0 | 0
O=C(Nc1cccnc1Oc1ccc(Cl)cc1)c1cccc2ccccc12 | -5.99 | 0
COc1ccccc1-c1cc(C(=O)N2CCN(c3ccccc3)CC2)no1 | 0 | -
CC(=O)c1c(C)oc2ccc(NS(=O)(=O)c3ccc(C)cc3)cc12 | 0 | 0
COc1ccc2[nH]c3c(c2c1)CCN1C(=O)N([C@@H](C)C(=O)NC2CCN(Cc4ccccc4)CC2)C(=O)[C@]31C | 0 | 0
O=C(NCC(c1cccs1)N1CCOCC1)c1ccccc1NS(=O)(=O)c1ccc(Cl)c([N+](=O)[O-])c1 (centres undefined) | -6.2 | 0
COc1cccc(CN(C)C(=O)c2cc(COc3ccc4ncccc4c3)on2)c1 | -7.46 | 0
CC(C)(C)c1ccccc1N=Cc1ccc2ccccc2n1 | -6.4 | 0
O=C(COc1ccccc1)NCC(c1ccco1)N1CCN(c2ccccc2)CC1 (centres undefined) | 0 | -
O=C(NC1CCCC1)C(c1ccccc1)N(Cc1ccccc1)C(=O)c1csnn1 (centres undefined) | 0 | 0
CC1=CC(C)(C)n2c(O)c(N=N)c3c(C)c(C)cc1c32 | -6.6 | 0
Cc1nn(C)c(Sc2ccccc2N)c1[N+](=O)[O-] | 0 | -
O=C(NCC1COCCO1)c1ccc2nc(Cc3cccc(Cl)c3)oc2c1 (centres undefined) | 0 | 0
SMILES | KCNQ2 inh | KCNQ2 enhance
O=C(CC1NCCNC1=O)NC1Cc2ccccc2C1 (centres undefined) | 0 | 0
CCC(CO)n1c(SCc2cc(=O)oc3cc(C)ccc23)nc2ccccc2c1=O (centres undefined) | -7.65 | 0
Cc1ccc([N+](=O)[O-])cc1NC(=O)CN(C1CCCCC1)S(=O)(=O)c1ccc(Cl)cc1 | -7.87 | 0
CCN(CCNC(=O)C1CCN(Cc2nc(-c3ccc(Cl)cc3)oc2C)CC1)c1ccccc1 | -6.9 | 0
CN(Cc1ccccc1)C(NC(=O)c1ccccc1)C(Cl)(Cl)Cl (centres undefined) | -5.8 | 0
CCc1ccc2[nH]c(O)c(N=NC3=NC(=O)CS3)c2c1 | 0 | -
CCOc1ccc(-c2nnn(CC#N)n2)cc1OC | 0 | 0
Cc1ccc(NC(=O)Cn2nnc(C(=O)NCc3cccs3)c2N)cc1F | 0 | -
Cc1nc(N2CCOCC2)nc2c1CCC2 | 0 | 0
Cc1ccc(S(=O)(=O)N2CCC(=O)N(C(COCc3ccc(Cl)cc3Cl)Cc3ccccc3)CC2)cc1 (centres undefined) | -6 | 0
Cc1cc(C)c(-c2cc(NC(=O)CSc3n[nH]c(N)n3)n(-c3ccccc3)n2)cc1C | -6.9 | 0
COC(=O)c1ccc(Oc2nc(C(N)=O)cc(-c3ccccc3)n2)cc1 | 0 | -
Cc1cc(Br)c(NC(=O)CCl)c(Br)c1 | 0 | 6
CCCc1nc2nc(C)c(NS(=O)(=O)c3ccc(C4CCCCC4)cc3)c(=O)n2[nH]1 | 0 | 0
CCCCCCCCCNC(=O)[C@H](NC(=O)COc1ccccc1)[C@@H]1NC(C(=O)OC)C(C)(C)S1 (some centres undefined) | -6.33 | 0
O=C1NC2(CCCCC2)C(=O)N1Cc1ccc([N+](=O)[O-])cc1 | 0 | -
Cc1nc(NC(=S)NC(=O)c2cccs2)ccc1Br | 0 | 9.4
CC(C)c1nc(CNC(=O)CCc2nnc(-c3ccsc3)o2)cs1 | 0 | 0
COc1ccccc1CNC(=O)C1(c2ccc(Cl)cc2)CC1 | -5.74 | 0
O=C(c1ccc2ccccc2c1)N1CCCCC1 | 0 | 0
Cc1nn(C(C)C(=O)N2CCN(c3ccccn3)CC2)c(=O)c2cc3occc3n12 (centres undefined) | 0 | 0
CCCC(C)C(=O)Nc1ncc(S(=O)(=O)c2ccc([N+](=O)[O-])cc2)s1 (centres undefined) | 0 | 0
O=C(Nc1cccc(Cl)c1)N(CCN1CCOCC1)Cc1cccc(Cl)c1 | -7.33 | 0
Cc1c(C(=O)OCC(=O)Nc2ccc(C(N)=O)cc2)cccc1[N+](=O)[O-] | 0 | 0
O=C(c1cc(Cl)ccc1Cl)N1CCN(c2ccccn2)CC1 | 0 | -
COc1cccc(OCc2cc(C(=O)NCCN3CCCCC3CO)no2)c1 (centres undefined) | 0 | 0
